{"source": "paper PMC5540273", "about": "(PLoS ONE, 2017);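 note: KINOMEscan kinase panel screen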", "data": [{"system": "T1, MINK", "T1 construct": "gene MINK1", "details": "concentration: 1 μM,replicates: in singlicate; n = 1", "units": {"%Inh": "%"}, "values": [{"molecule": "C[C@@H](Oc1cc(-n2cnc3cc(-c4ccncc4)ccc32)sc1C(N)=O)c1ccccc1Cl", "note": "[GSK479719]", "%Inh": 0}, {"molecule": "COc1cc2c(Nc3ccc(NC(=O)c4ccccc4)cc3)ncnc2cc1OCCCN1CCOCC1", "note": "[GSK301329]", "%Inh": 17}, {"molecule": "Cc1cccc(-c2nc(Nc3ccncc3)c3sccc3n2)n1", "note": "[GW869641]", "%Inh": 77}, {"molecule": "Cl.Cl.NC[C@H](CC1CCCCC1)NC(=O)c1ccc(-c2ccnc3[nH]ccc23)s1", "note": "[GSK1581428]", "%Inh": 67}, {"molecule": "Cc1ccc(Nc2ccnc(Nc3ccc4c(c3)CS(=O)(=O)C4)n2)cc1O.Cl", "note": "[GW579362]", "%Inh": 64}, {"molecule": "CCOC(=O)N1CCC(n2cnc(-c3ccc(F)cc3)c2-c2ccnc(N)n2)CC1", "note": "[SB-219952]", "%Inh": 54}, {"molecule": "CS(=O)(=O)c1cccc(CNc2nc(Nc3ccc4c(c3)[C@@H]3C[C@@H]4CNC3=O)ncc2C(F)(F)F)c1", "%Inh": 90.3}, {"molecule": "O=C(Nc1ccc(Oc2ccc3nc(NC(=O)C4CC4)cn3n2)c(F)c1)c1cccn(-c2ccccc2)c1=O", "%Inh": 0}, {"molecule": "Cc1ccc(C(=O)Nc2ccc(Oc3ccc4nc(NC(=O)C5CC5)cn4c3)c(F)c2)c(=O)n1-c1ccccc1", "%Inh": 0}, {"molecule": "CCN1CCN(CCCC(=O)Nc2n[nH]c3nc(-c4ccc(O)cc4)c(Br)cc23)CC1", "note": "[SB-731579]", "%Inh": 0}, {"molecule": "COC(=O)c1cccc(NC(=O)NC2CCN(c3ccnc(Nc4cc(OC)c(OC)c(OC)c4)n3)C2)c1", "note": "(centres unmarked) [GSK1379767]", "%Inh": 3}, {"molecule": "Cn1cc(-c2cccc3c(N)c(C(N)=O)nnc23)cn1", "%Inh": 29}, {"molecule": "Cn1ccc2ncnc(Oc3ccc(NC(=O)Nc4cccc(C(F)(F)F)c4)c(F)c3)c21", "%Inh": 0}, {"molecule": "COc1cc(Nc2nccc(N3CCC(NC(=O)c4cccc(C#N)c4)C3)n2)cc(OC)c1OC", "note": "(centres unmarked) [GSK1379751]", "%Inh": 0}, {"molecule": "c1ccc(Oc2ccc(Nc3ccnc4ccc(-c5ccccn5)cc34)cc2)cc1", "note": "[GW407034]", "%Inh": 0}, {"molecule": "C[C@@H](Oc1cc(-n2cnc3cc(-c4cnn(C)c4)ccc32)sc1C(N)=O)c1ccccc1Cl", "note": "[GSK580432]", "%Inh": 40}, {"molecule": "FC(F)(F)c1cc(Br)cc(Nc2nccc(-c3cnn4ncccc34)n2)c1", "note": "[GW810578]", "%Inh": 3}, {"molecule": "COc1cccc(CNC(=O)NC2CCN(c3ccnc(Nc4cc(OC)c(OC)c(OC)c4)n3)C2)c1", "note": "(centres unmarked) [GSK1379765]", "%Inh": 12}, {"molecule": "Cc1n[nH]c2cc(Nc3ccnc(Nc4cccc(CN5CCOCC5)c4)n3)ccc12", "note": "[GW682569]", "%Inh": 22}, {"molecule": "O=C(NCC1CC1)c1ccc(-c2cc(C(=O)NC3CC3)ccc2F)cc1", "note": "[GW810445]", "%Inh": 0}, {"molecule": "Cc1nnc(-c2ccc3occ(-c4ccc(S(C)=O)cc4)c3n2)o1", "note": "(centres unmarked)", "%Inh": 0}, {"molecule": "COC(=O)c1cccc(NC(=O)NC2CCN(c3ccnc(NCc4ccc(F)cc4)n3)CC2)c1", "note": "[GSK1379860]", "%Inh": 0}, {"molecule": "Cc1cccc2c(-c3ccncc3)c(-c3ccc(F)cc3)nn12.Cl", "note": "[GW461487]", "%Inh": 30}, {"molecule": "O=C(Nc1n[nH]c2cc(-c3ccco3)ccc12)C1CC1", "note": "[SB-737447]", "%Inh": 63}, {"molecule": "CN(c1ccccc1CNc1nc(Nc2ccc3c(c2)CC(=O)N3)ncc1C(F)(F)F)S(C)(=O)=O", "%Inh": 48}, {"molecule": "CC(=O)Nc1nc2cnc(Nc3cc(NC(=O)c4cccc(CC(C)(C)C#N)c4)ccc3C)nc2s1", "%Inh": 3}, {"molecule": "COc1ccc(Nc2nccc(N3CCC(NC(=O)c4cccc(C#N)c4)C3)n2)cc1", "note": "(centres unmarked) [GSK1379730]", "%Inh": 0}, {"molecule": "CS(=O)c1ccc(-c2coc3ccc(-c4n[nH]c(=O)o4)cc23)cc1", "note": "(centres unmarked)", "%Inh": 7}, {"molecule": "CS(=O)(=O)Nc1ccc(-c2ccnc3[nH]ccc23)cc1", "note": "[GSK993273]", "%Inh": 23}, {"molecule": "Cn1ccc2ncnc(Oc3ccc(NC(=O)Nc4cnn(C(C)(C)C)c4)c(Cl)c3)c21", "%Inh": 70}, {"molecule": "Cl.c1ccc(Oc2ccc(Nc3ccnc4cc(-c5ccc(CN6CCNCC6)o5)ccc34)cc2)nc1", "note": "[GW567142]", "%Inh": 27}, {"molecule": "CSc1nccc(-c2c(-c3ccc(F)cc3)ncn2CCCN2CCOCC2)n1.Cl", "note": "[SB-217146]", "%Inh": 26}, {"molecule": "C[C@@H](Oc1cc(-n2cnc3ccc(-c4ccncc4)cc32)sc1C(N)=O)c1ccccc1Cl", "note": "[GSK483724]", "%Inh": 23}, {"molecule": "Nc1nccc(-c2ccc3c(N)n[nH]c3c2)n1", "note": "[GSK1034945]", "%Inh": 47}, {"molecule": "CC(C(=O)NC1CCN(c2ccnc(Nc3ccc(F)cc3)n2)C1)c1ccc(Cl)cc1", "note": "(centres unmarked) [GSK1379713]", "%Inh": 0}, {"molecule": "C[C@@H]1CCN(C(=O)N2CCCC2)C[C@@H]1N(C)c1ncnc2[nH]ccc12", "%Inh": 30}, {"molecule": "NC(=O)c1ccc(-c2cc3ncnc(SCC(=O)O)c3s2)cc1", "%Inh": 39}]}, {"system": "MKK7", "details": "concentration: 1 μM,replicates: in singlicate; n = 1", "units": {"%Inh": "%"}, "values": [{"molecule": "C[C@@H](Oc1cc(-n2cnc3cc(-c4ccncc4)ccc32)sc1C(N)=O)c1ccccc1Cl", "note": "[GSK479719]", "%Inh": 0}, {"molecule": "COc1cc2c(Nc3ccc(NC(=O)c4ccccc4)cc3)ncnc2cc1OCCCN1CCOCC1", "note": "[GSK301329]", "%Inh": 0}, {"molecule": "Cc1cccc(-c2nc(Nc3ccncc3)c3sccc3n2)n1", "note": "[GW869641]", "%Inh": 16}, {"molecule": "Cl.Cl.NC[C@H](CC1CCCCC1)NC(=O)c1ccc(-c2ccnc3[nH]ccc23)s1", "note": "[GSK1581428]", "%Inh": 0}, {"molecule": "Cc1ccc(Nc2ccnc(Nc3ccc4c(c3)CS(=O)(=O)C4)n2)cc1O.Cl", "note": "[GW579362]", "%Inh": 0}, {"molecule": "CCOC(=O)N1CCC(n2cnc(-c3ccc(F)cc3)c2-c2ccnc(N)n2)CC1", "note": "[SB-219952]", "%Inh": 11}, {"molecule": "CS(=O)(=O)c1cccc(CNc2nc(Nc3ccc4c(c3)[C@@H]3C[C@@H]4CNC3=O)ncc2C(F)(F)F)c1", "%Inh": 9}, {"molecule": "O=C(Nc1ccc(Oc2ccc3nc(NC(=O)C4CC4)cn3n2)c(F)c1)c1cccn(-c2ccccc2)c1=O", "%Inh": 0}, {"molecule": "Cc1ccc(C(=O)Nc2ccc(Oc3ccc4nc(NC(=O)C5CC5)cn4c3)c(F)c2)c(=O)n1-c1ccccc1", "%Inh": 0}, {"molecule": "CCN1CCN(CCCC(=O)Nc2n[nH]c3nc(-c4ccc(O)cc4)c(Br)cc23)CC1", "note": "[SB-731579]", "%Inh": 0}, {"molecule": "COC(=O)c1cccc(NC(=O)NC2CCN(c3ccnc(Nc4cc(OC)c(OC)c(OC)c4)n3)C2)c1", "note": "(centres unmarked) [GSK1379767]", "%Inh": 21}, {"molecule": "Cn1cc(-c2cccc3c(N)c(C(N)=O)nnc23)cn1", "%Inh": 13}, {"molecule": "Cn1ccc2ncnc(Oc3ccc(NC(=O)Nc4cccc(C(F)(F)F)c4)c(F)c3)c21", "%Inh": 0}, {"molecule": "COc1cc(Nc2nccc(N3CCC(NC(=O)c4cccc(C#N)c4)C3)n2)cc(OC)c1OC", "note": "(centres unmarked) [GSK1379751]", "%Inh": 16}, {"molecule": "c1ccc(Oc2ccc(Nc3ccnc4ccc(-c5ccccn5)cc34)cc2)cc1", "note": "[GW407034]", "%Inh": 0}, {"molecule": "C[C@@H](Oc1cc(-n2cnc3cc(-c4cnn(C)c4)ccc32)sc1C(N)=O)c1ccccc1Cl", "note": "[GSK580432]", "%Inh": 0}, {"molecule": "FC(F)(F)c1cc(Br)cc(Nc2nccc(-c3cnn4ncccc34)n2)c1", "note": "[GW810578]", "%Inh": 0}, {"molecule": "COc1cccc(CNC(=O)NC2CCN(c3ccnc(Nc4cc(OC)c(OC)c(OC)c4)n3)C2)c1", "note": "(centres unmarked) [GSK1379765]", "%Inh": 0}, {"molecule": "Cc1n[nH]c2cc(Nc3ccnc(Nc4cccc(CN5CCOCC5)c4)n3)ccc12", "note": "[GW682569]", "%Inh": 0}, {"molecule": "O=C(NCC1CC1)c1ccc(-c2cc(C(=O)NC3CC3)ccc2F)cc1", "note": "[GW810445]", "%Inh": 8}, {"molecule": "Cc1nnc(-c2ccc3occ(-c4ccc(S(C)=O)cc4)c3n2)o1", "note": "(centres unmarked)", "%Inh": 0}, {"molecule": "COC(=O)c1cccc(NC(=O)NC2CCN(c3ccnc(NCc4ccc(F)cc4)n3)CC2)c1", "note": "[GSK1379860]", "%Inh": 45}, {"molecule": "Cc1cccc2c(-c3ccncc3)c(-c3ccc(F)cc3)nn12.Cl", "note": "[GW461487]", "%Inh": 0}, {"molecule": "O=C(Nc1n[nH]c2cc(-c3ccco3)ccc12)C1CC1", "note": "[SB-737447]", "%Inh": 0}, {"molecule": "CN(c1ccccc1CNc1nc(Nc2ccc3c(c2)CC(=O)N3)ncc1C(F)(F)F)S(C)(=O)=O", "%Inh": 0}, {"molecule": "CC(=O)Nc1nc2cnc(Nc3cc(NC(=O)c4cccc(CC(C)(C)C#N)c4)ccc3C)nc2s1", "%Inh": 0}, {"molecule": "COc1ccc(Nc2nccc(N3CCC(NC(=O)c4cccc(C#N)c4)C3)n2)cc1", "note": "(centres unmarked) [GSK1379730]", "%Inh": 17}, {"molecule": "CS(=O)c1ccc(-c2coc3ccc(-c4n[nH]c(=O)o4)cc23)cc1", "note": "(centres unmarked)", "%Inh": 1}, {"molecule": "CS(=O)(=O)Nc1ccc(-c2ccnc3[nH]ccc23)cc1", "note": "[GSK993273]", "%Inh": 0}, {"molecule": "Cn1ccc2ncnc(Oc3ccc(NC(=O)Nc4cnn(C(C)(C)C)c4)c(Cl)c3)c21", "%Inh": 0}, {"molecule": "Cl.c1ccc(Oc2ccc(Nc3ccnc4cc(-c5ccc(CN6CCNCC6)o5)ccc34)cc2)nc1", "note": "[GW567142]", "%Inh": 11}, {"molecule": "CSc1nccc(-c2c(-c3ccc(F)cc3)ncn2CCCN2CCOCC2)n1.Cl", "note": "[SB-217146]", "%Inh": 0}, {"molecule": "C[C@@H](Oc1cc(-n2cnc3ccc(-c4ccncc4)cc32)sc1C(N)=O)c1ccccc1Cl", "note": "[GSK483724]", "%Inh": 56}, {"molecule": "Nc1nccc(-c2ccc3c(N)n[nH]c3c2)n1", "note": "[GSK1034945]", "%Inh": 0}, {"molecule": "CC(C(=O)NC1CCN(c2ccnc(Nc3ccc(F)cc3)n2)C1)c1ccc(Cl)cc1", "note": "(centres unmarked) [GSK1379713]", "%Inh": 0}, {"molecule": "C[C@@H]1CCN(C(=O)N2CCCC2)C[C@@H]1N(C)c1ncnc2[nH]ccc12", "%Inh": 0}, {"molecule": "NC(=O)c1ccc(-c2cc3ncnc(SCC(=O)O)c3s2)cc1", "%Inh": 0}]}]}
